PubChem BioAssay AID1159580 (chemical genetic matrix, 2015)
The campaign covered roughly 5,500 compounds. About 2,000 (36%) were called active. Inconclusive results (about 18%) are left out. Rule as the data show it: active = normalized growth mostly below about 0.91 (no sharp cut-off); inconclusive = no clear call, values can overlap the other calls; inactive = mostly above about 0.92. The list shows a part of the results.

Test: chemical genetic growth profiling, strain panel (AID 1159580);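 also: tested at 20 µM; growth read once vehicle control cultures reached saturation at 30 °C; 1 = growth at the plate median or of vehicle wells; lower values mean less growth of the strain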
Conditions: growth OD

Measured: normalized growth

Cc1ccc2c(c1)CC[C@H]1CC(=O)CC[C@]21C
inactive: S. cerevisiae deletion strains, locus YKL009W, strain mrt4, stronger effect = lower value 0.982 | S. cerevisiae deletion strains, locus YKL068W, stronger effect = lower value 0.991 | S. cerevisiae deletion strains, locus YKL085W, strain MDH1 (second series), stronger effect = lower value 0.973 | S. cerevisiae deletion strains, locus YKL085W, strain MDH1, stronger effect = lower value 0.973 | S. cerevisiae deletion strains, locus YKL160W, strain elf1, stronger effect = lower value 1.01 | S. cerevisiae deletion strains, locus YKL190W, strain CNB1, stronger effect = lower value 0.997 | S. cerevisiae deletion strains, locus YKR001C, strain vps1, stronger effect = lower value 0.953 | S. cerevisiae deletion strains, locus YKR026C, strain gcn3, stronger effect = lower value 1.01 | S. cerevisiae deletion strains, locus YKR091W, strain srl3, stronger effect = lower value 1 | S. cerevisiae deletion strains, locus YLL001W, strain dnm1, stronger effect = lower value 0.999 | S. cerevisiae deletion strains, locus YLL026W, stronger effect = lower value 1.01 | S. cerevisiae deletion strains, locus YLL041C, strain sdh2, stronger effect = lower value 0.991 | S. cerevisiae deletion strains, locus YLR027C, strain aat2, stronger effect = lower value 0.989 | S. cerevisiae deletion strains, locus YLR039C, strain RIC1, stronger effect = lower value 0.925 | S. cerevisiae deletion strains, locus YLR058C, strain SHM2, stronger effect = lower value 0.998 | S. cerevisiae deletion strains, locus YLR102C, strain apc9, stronger effect = lower value 0.983 | S. cerevisiae deletion strains, locus YLR113W, strain HOG1, stronger effect = lower value 0.975 | S. cerevisiae deletion strains, locus YLR221C, strain rsa3, stronger effect = lower value 0.995 | S. cerevisiae deletion strains, locus YLR258W, strain gsy2, stronger effect = lower value 1 | S. cerevisiae deletion strains, locus YLR262C, strain YPT6 (second series), stronger effect = lower value 0.942 | S. cerevisiae deletion strains, locus YLR262C, strain YPT6, stronger effect = lower value 0.917 | S. cerevisiae deletion strains, locus YLR268W, strain sec22, stronger effect = lower value 1.01 | S. cerevisiae deletion strains, locus YLR320W, strain mms22, stronger effect = lower value 0.977 | S. cerevisiae deletion strains, locus YLR330W, strain CHS5, stronger effect = lower value 0.991 | S. cerevisiae deletion strains, locus YLR342W, strain FKS1 (second series), stronger effect = lower value 0.94 | S. cerevisiae deletion strains, locus YLR342W, strain FKS1, stronger effect = lower value 0.997 | S. cerevisiae deletion strains, locus YLR357W, strain rsc2, stronger effect = lower value 1.01 | S. cerevisiae deletion strains, locus YLR370C, strain arc18, stronger effect = lower value 1.02 | S. cerevisiae deletion strains, locus YLR371W, strain rom2, stronger effect = lower value 0.972 | S. cerevisiae deletion strains, locus YLR384C, strain iki3, stronger effect = lower value 1.01 | S. cerevisiae deletion strains, locus YLR418C, strain cdc73, stronger effect = lower value 0.923 | S. cerevisiae deletion strains, locus YML016C, strain PPZ1, stronger effect = lower value 0.984 | S. cerevisiae deletion strains, locus YML032C, strain rad52, stronger effect = lower value 0.972 | S. cerevisiae deletion strains, locus YML120C, strain ndi1, stronger effect = lower value 0.986 | S. cerevisiae deletion strains, locus YML124C, strain tub3, stronger effect = lower value 0.98 | S. cerevisiae deletion strains, locus YMR058W, strain fet3, stronger effect = lower value 1.01 | S. cerevisiae deletion strains, locus YMR078C, strain ctf18, stronger effect = lower value 0.969 | S. cerevisiae deletion strains, locus YMR125W, strain sto1, stronger effect = lower value 1 | S. cerevisiae deletion strains, locus YMR129W, stronger effect = lower value 1.01 | S. cerevisiae deletion strains, locus YMR205C, strain PFK2, stronger effect = lower value 1 | S. cerevisiae deletion strains, locus YMR223W, strain ubp8, stronger effect = lower value 0.966 | S. cerevisiae deletion strains, locus YMR231W, strain pep5, stronger effect = lower value 0.997 | S. cerevisiae deletion strains, locus YMR263W, strain SAP30, stronger effect = lower value 1.01 | S. cerevisiae deletion strains, locus YMR307W, strain GAS1, stronger effect = lower value 0.908 | S. cerevisiae deletion strains, locus YNL067W, strain RPL9B, stronger effect = lower value 0.999 | S. cerevisiae deletion strains, locus YNL071W, strain lat1, stronger effect = lower value 0.999 | S. cerevisiae deletion strains, locus YNL128W, strain TEP1, stronger effect = lower value 1.01 | S. cerevisiae deletion strains, locus YNL153C, strain GIM3, stronger effect = lower value 1.02 | S. cerevisiae deletion strains, locus YNL183C, strain NPR1, stronger effect = lower value 0.907 | S. cerevisiae deletion strains, locus YNL209W, strain ssb2, stronger effect = lower value 0.998 | S. cerevisiae deletion strains, locus YNL233W, strain BNI4, stronger effect = lower value 0.979 | S. cerevisiae deletion strains, locus YNL248C, strain rpa49, stronger effect = lower value 0.99 | S. cerevisiae deletion strains, locus YNL250W, strain rad50, stronger effect = lower value 0.979 | S. cerevisiae deletion strains, locus YNL271C, strain bni1, stronger effect = lower value 0.96 | S. cerevisiae deletion strains, locus YNL298W, strain CLA4, stronger effect = lower value 0.987 | S. cerevisiae deletion strains, locus YNL322C, strain KRE1 (second series), stronger effect = lower value 1 | S. cerevisiae deletion strains, locus YNL322C, strain KRE1, stronger effect = lower value 1 | S. cerevisiae deletion strains, locus YNR049C, strain mso1, stronger effect = lower value 1 | S. cerevisiae deletion strains, locus YNR052C, strain pop2, stronger effect = lower value 0.976 | S. cerevisiae deletion strains, locus YOL006C, strain TOP1, stronger effect = lower value 0.878 | S. cerevisiae deletion strains, locus YOL012C, strain htz1 1.46 | S. cerevisiae deletion strains, locus YOL147C, strain pex11, stronger effect = lower value 0.981 | S. cerevisiae deletion strains, locus YOR001W, strain rrp6, stronger effect = lower value 0.981 | S. cerevisiae deletion strains, locus YOR061W, strain CKA2, stronger effect = lower value 0.998 | S. cerevisiae deletion strains, locus YOR069W, strain VPS5, stronger effect = lower value 0.998 | S. cerevisiae deletion strains, locus YOR070C, strain gyp1, stronger effect = lower value 1 | S. cerevisiae deletion strains, locus YOR080W, strain dia2, stronger effect = lower value 0.994 | S. cerevisiae deletion strains, locus YOR083W, strain WHI5, stronger effect = lower value 1 | S. cerevisiae deletion strains, locus YOR106W, strain vam3, stronger effect = lower value 0.998 | S. cerevisiae deletion strains, locus YOR136W, strain idh2, stronger effect = lower value 0.993 | S. cerevisiae deletion strains, locus YOR144C, strain elg1, stronger effect = lower value 0.976 | S. cerevisiae deletion strains, locus YOR184W, strain ser1, stronger effect = lower value 0.895 | S. cerevisiae deletion strains, locus YOR231W, strain MKK1, stronger effect = lower value 0.981 | S. cerevisiae deletion strains, locus YOR265W, strain rbl2, stronger effect = lower value 1 | S. cerevisiae deletion strains, locus YOR270C, strain vph1, stronger effect = lower value 0.889 | S. cerevisiae deletion strains, locus YOR290C, strain snf2, stronger effect = lower value 1.01 | S. cerevisiae deletion strains, locus YOR316C, strain cot1, stronger effect = lower value 0.982 | S. cerevisiae deletion strains, locus YPL051W, strain arl3, stronger effect = lower value 1.01 | S. cerevisiae deletion strains, locus YPL055C, strain LGE1, stronger effect = lower value 0.99 | S. cerevisiae deletion strains, locus YPL078C, strain atp4, stronger effect = lower value 0.993 | S. cerevisiae deletion strains, locus YPL106C, strain sse1, stronger effect = lower value 1.03 | S. cerevisiae deletion strains, locus YPL240C, strain hsp82, stronger effect = lower value 1 | S. cerevisiae deletion strains, locus YPL241C, strain CIN2, stronger effect = lower value 0.993 | S. cerevisiae deletion strains, locus YPL256C, strain CLN2, stronger effect = lower value 0.965 | S. cerevisiae deletion strains, locus YPR119W, strain clb2, stronger effect = lower value 0.98 | S. cerevisiae deletion strains, locus YPR141C, strain kar3, stronger effect = lower value 0.976 | S. cerevisiae deletion strains, locus YPR163C, strain tif3, stronger effect = lower value 0.974 | S. cerevisiae deletion strains, locus YPR167C, strain met16, stronger effect = lower value 0.982 | S. cerevisiae deletion strains, strain wtn01, stronger effect = lower value 0.975 | S. cerevisiae strains, strain wild type, stronger effect = lower value 0.994
active: S. cerevisiae deletion strains, locus YNL307C, strain MCK1, stronger effect = lower value 0.889
